19 molecules from PubChem BioAssay can be followed below.

A number with no mark means an inactive call. For some assays here: Measured potencies and affinities stand elsewhere. Active and inactive are the calls of the source. Unless noted, how the calls were made is not given here.

Assay [1] in a line: antimalarial activity against Dd2 strain (AID 2302;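 active means growth inhibition above 50% at the single 2 µM test dose, taken to imply half-maximal potency below 2 µM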;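 further: 0% = DMSO untreated growth and 100% = chloroquine plus artemisinin killed control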). The note with it: P. falciparum Dd2 in RBCs, LDH growth readout, 72 h; at 2 µM; hits give high values.
Assay [2] can be described thus: human hepatoma cell viability loss – ATP luminescence, cytotoxicity control for P. falciparum antimalarial project, primary screen (AID 2303;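 active means inhibition above 50%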;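 further: 0% = DMSO wells and 100% = digitonin-killed cells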). The note with it: HepG2 viability, 24-48 h, at 10 µM, hits give high values.
The target of assay [3] is L-lactate dehydrogenase (Plasmodium falciparum (isolate CDC / Honduras)) (UniProt Q27743). Put plainly: PfLDH activity inhibition – cell lysate, 3D7 strain, counter-screen for P. falciparum growth inhibition project (AID 2304).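 Further: 0% = vehicle and 100% = reference inhibitor.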 As to conditions: P. falciparum 3D7 crude extract, LDH APAD/NBT absorbance; at 2 µM; hits give high values. A general note: Counterscreens check selectivity or assay interference.
Sequence of L-lactate dehydrogenase (Plasmodium falciparum (isolate CDC / Honduras)) (Q27743 whole entry, looked up): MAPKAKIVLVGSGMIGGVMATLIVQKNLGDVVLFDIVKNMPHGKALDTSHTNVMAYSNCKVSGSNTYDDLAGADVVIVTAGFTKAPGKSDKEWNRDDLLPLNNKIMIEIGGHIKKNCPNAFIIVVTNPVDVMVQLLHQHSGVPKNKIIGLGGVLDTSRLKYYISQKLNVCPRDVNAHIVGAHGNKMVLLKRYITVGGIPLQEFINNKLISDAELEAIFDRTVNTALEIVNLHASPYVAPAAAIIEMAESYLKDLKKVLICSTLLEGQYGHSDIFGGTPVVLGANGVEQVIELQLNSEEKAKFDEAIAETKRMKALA

The nature of assay [4]: inhibition of 3D7 malaria parasite growth – strain 3D7 (AID 2306).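 Further: 0% = DMSO wells and 100% = chloroquine plus artemisinin control wells.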 The note with it: P. falciparum 3D7 erythrocytic growth, LDH absorbance, 72 h; at 2 µM; hits give high values.
Assay [5] concerns the target Calcium-dependent protein kinase 1 (Plasmodium falciparum (isolate 3D7)) (UniProt P62344). The experiment in a line: PfCDPK1 kinase inhibitors, biochemical, TCAMS library (AID 1159585; cut-off not given, nearly all actives have IC50 up to about 0.98 µM;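 further: inhibitors leave more ATP so luminescence rises with inhibition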). The note with it: recombinant PfCDPK1, Kinase-Glo ATP depletion luminescence. For orientation: In Kinase-Glo more light means more ATP remaining.
For assay [6], the target named is Plasmodium falciparum protein kinase 6 (PK6, PF3D7_1337100) (UniProt Q8IDW1). Put plainly: PfPK6 kinase inhibitors, biochemical, TCAMS library (AID 1159586). The note with it: recombinant PfPK6, Kinase-Glo ATP depletion luminescence.
Sequence of Plasmodium falciparum protein kinase 6 (PK6, PF3D7_1337100) (Q8IDW1 1-305): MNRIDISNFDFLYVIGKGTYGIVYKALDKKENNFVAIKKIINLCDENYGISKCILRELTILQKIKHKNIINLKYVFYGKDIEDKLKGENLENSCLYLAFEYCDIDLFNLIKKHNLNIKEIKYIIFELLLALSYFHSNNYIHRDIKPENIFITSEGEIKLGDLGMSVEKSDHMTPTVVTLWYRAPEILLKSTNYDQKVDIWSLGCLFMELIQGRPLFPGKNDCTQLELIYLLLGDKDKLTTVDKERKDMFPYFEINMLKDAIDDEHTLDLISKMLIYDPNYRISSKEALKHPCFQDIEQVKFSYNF
Assay [7] concerns the target Protein kinase 7 (PK7), Plasmodium falciparum 3D7 (PF3D7_0213400) (UniProt Q7YTF7). The experiment in a line: inhibition of Plasmodium PK7 catalytic activity – biochemical, TCAMS antimalarial set, Kinase-Glo luminescence (AID 1159587). As to conditions: recombinant PfPK7, Kinase-Glo ATP depletion luminescence.
In assay [8] the target is Calcium-dependent protein kinase 4 (Plasmodium falciparum (isolate 3D7)) (UniProt Q8IBS5). The experiment in a line: PfCDPK4 kinase inhibitors, biochemical, TCAMS library (AID 1159588; cut-off not given, nearly all actives have IC50 up to about 0.91 µM). As to conditions: recombinant PfCDPK4, Kinase-Glo ATP depletion luminescence.
Sequence of Calcium-dependent protein kinase 4 (Plasmodium falciparum (isolate 3D7)) (Q8IBS5 whole entry, looked up): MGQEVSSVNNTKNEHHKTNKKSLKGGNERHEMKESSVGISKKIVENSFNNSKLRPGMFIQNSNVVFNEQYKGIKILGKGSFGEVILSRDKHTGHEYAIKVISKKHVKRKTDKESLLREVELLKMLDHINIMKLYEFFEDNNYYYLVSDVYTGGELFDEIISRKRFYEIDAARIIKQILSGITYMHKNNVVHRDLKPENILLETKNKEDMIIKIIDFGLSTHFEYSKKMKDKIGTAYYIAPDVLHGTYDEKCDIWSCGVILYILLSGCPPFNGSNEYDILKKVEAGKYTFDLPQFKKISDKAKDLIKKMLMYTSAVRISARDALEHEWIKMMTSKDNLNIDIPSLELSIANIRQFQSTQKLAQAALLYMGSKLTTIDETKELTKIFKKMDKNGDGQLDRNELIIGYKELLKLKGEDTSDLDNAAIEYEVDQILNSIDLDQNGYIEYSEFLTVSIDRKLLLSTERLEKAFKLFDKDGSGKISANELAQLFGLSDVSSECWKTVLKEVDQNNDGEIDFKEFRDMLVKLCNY

Sequence of Protein kinase 7 (PK7), Plasmodium falciparum 3D7 (PF3D7_0213400) (Q7YTF7 1-343): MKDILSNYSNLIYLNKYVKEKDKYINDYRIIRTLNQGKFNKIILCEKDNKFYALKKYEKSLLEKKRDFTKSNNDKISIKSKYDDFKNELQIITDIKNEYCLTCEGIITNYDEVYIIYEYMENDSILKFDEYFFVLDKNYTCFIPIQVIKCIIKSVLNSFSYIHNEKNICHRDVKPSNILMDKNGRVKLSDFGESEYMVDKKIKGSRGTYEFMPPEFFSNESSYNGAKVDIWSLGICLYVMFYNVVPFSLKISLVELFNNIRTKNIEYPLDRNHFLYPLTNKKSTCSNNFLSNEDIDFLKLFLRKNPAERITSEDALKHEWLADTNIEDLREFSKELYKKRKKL
Sequence of Calcium-dependent protein kinase 1 (Plasmodium falciparum (isolate 3D7)) (P62344 whole entry, looked up): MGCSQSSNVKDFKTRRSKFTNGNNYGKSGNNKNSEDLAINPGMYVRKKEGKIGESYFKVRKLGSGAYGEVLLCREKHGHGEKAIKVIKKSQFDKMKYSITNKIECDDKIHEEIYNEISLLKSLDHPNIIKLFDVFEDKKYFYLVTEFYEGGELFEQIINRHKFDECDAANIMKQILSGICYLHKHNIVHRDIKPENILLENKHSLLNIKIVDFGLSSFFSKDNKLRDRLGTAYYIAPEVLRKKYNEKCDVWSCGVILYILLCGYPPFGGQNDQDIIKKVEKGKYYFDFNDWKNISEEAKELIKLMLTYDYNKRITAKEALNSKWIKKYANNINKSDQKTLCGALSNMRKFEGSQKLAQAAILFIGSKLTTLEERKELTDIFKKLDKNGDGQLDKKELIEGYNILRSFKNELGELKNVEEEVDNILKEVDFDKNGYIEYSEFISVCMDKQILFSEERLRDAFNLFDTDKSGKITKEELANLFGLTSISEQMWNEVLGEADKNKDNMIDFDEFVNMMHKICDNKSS

For orientation: inhibition means the drop in the measured response relative to a control, in per cent. For `CCC(CC)n1cc2c(ccc3nc(N)nc(N)c32)n1`, the figures for the growth inhibition in assay [1] and in assay [4] were -2% and 91% (active), respectively. Besides, the inhibition is 61% (active) in assay [2] and 4% in assay [3]. Also, the result in assay [5], in assay [6], in assay [7] and in assay [8] was inactive.

`CN(C)CCCn1cncc1-c1ccc2ncnc(Nc3ccc(OCc4ccccc4)cc3)c2c1`: the growth inhibition in assay [1] and in assay [4] was 101% (active) in each case. For the same molecule, the inhibition in assay [2] is 37%; in assay [3], 2%. Besides, the result in assay [5], in assay [6], in assay [7] and in assay [8] was inactive.

For `Nc1nc(N)c2c(ccc3c2ncn3Cc2ccccc2)n1`, the growth inhibition in assay [1] and in assay [4] was 96% (active) each time. In addition, the inhibition in assay [2] was 71% (active); in assay [3] it was 4%. The outcome in assay [5], in assay [6], in assay [7] and in assay [8] was inactive.

Take `O=[N+]([O-])c1ccccc1C=NNc1ccnc2ccccc12`: the figures for the growth inhibition in assay [1] and in assay [4] were 98% (active) and 101% (active), respectively. For the same molecule, the inhibition in assay [2] was 3%; in assay [3], 2%. Also, the outcome in assay [5], in assay [6], in assay [7] and in assay [8] was inactive.

With `CCOc1ccc(-c2nonc2NC(=O)c2ccccc2Cl)cc1OCC`, the growth inhibition was 100% (active) in assay [1] and 101% (active) in assay [4]. Also, the figures for the inhibition in assay [2] and in assay [3] were 3% and 4%, respectively. Further, the result in assay [5], in assay [6], in assay [7] and in assay [8] was inactive.

On to `CC(C)c1ccc(NC(=O)c2ccc(CN3CCCN(CC4CCCCC4)CC3)cc2)cc1`, for which the growth inhibition was 34% in assay [1] and 90% (active) in assay [4]. Also, the inhibition in assay [2] is 50% (active); in assay [3], 6%. In addition, the outcome in assay [5], in assay [6], in assay [7] and in assay [8] was inactive.

With `COc1ccc2nccc([C@@H](O)CN3CCC(NCc4cnc5c(c4)NC(=O)CS5)CC3)c2c1`, the growth inhibition is 29% in assay [1] and 87% (active) in assay [4]. Besides, the inhibition is -15% in assay [2] and 0% in assay [3]. Further, the result in assay [5], in assay [6], in assay [7] and in assay [8] was inactive.

Consider `COc1cc2nc(N(C)Cc3cc4c(Cl)cccc4s3)nc(N)c2cc1OC`, for which the growth inhibition in assay [1] is 27%; in assay [4], 90% (active). For the same molecule, the inhibition was 32% in assay [2] and 4% in assay [3]. Also, the outcome in assay [5], in assay [6], in assay [7] and in assay [8] was inactive.

Consider `COc1ccc(C(=O)NCCCCN2CCC(c3ccc4c(c3OC)CCCC4)CC2)cc1-c1ccc(C(F)(F)F)cc1`, for which the growth inhibition in assay [1] is 56% (active); in assay [4], 100% (active). Further, the inhibition was 67% (active) in assay [2] and 5% in assay [3]. Also, the result in assay [5], in assay [6], in assay [7] and in assay [8] was inactive.

As for `CC(=O)N(C)C1CCN(Cc2ccc(-c3cccc(-c4nc5ccc(F)cc5[nH]4)c3)cc2)C1` (configuration not stated), the figures for the growth inhibition in assay [1] and in assay [4] were 79% (active) and 100% (active), respectively. For the same molecule, the inhibition in assay [2] was 28%; in assay [3], 6%. In addition, the result in assay [5], in assay [6], in assay [7] and in assay [8] was inactive.

On to `CCCCCCN1CCCN(Cc2cccc(NC(=O)c3cc4ccccc4s3)c2)CC1`, for which the growth inhibition in assay [1] is 53% (active); in assay [4], 88% (active). Further, the inhibition in assay [2] was 31%; in assay [3] it was 6%. Moreover, the result in assay [5], in assay [6], in assay [7] and in assay [8] was inactive.

Consider `COc1ccc(CC2(c3ccc(F)cc3)N=C(N)N(CCCc3ccccc3)C2=O)cc1` (configuration not stated), for which the figures for the growth inhibition in assay [1] and in assay [4] were 97% (active) and 99% (active), respectively. In addition, the figures for the inhibition in assay [2] and in assay [3] were 38% and 0%, respectively. Besides, the outcome in assay [5], in assay [6], in assay [7] and in assay [8] was inactive.

Regarding `Clc1cc(Nc2ccnc3ccc(Br)cc23)ccc1Oc1ccc2ccccc2c1Cl`, the growth inhibition in assay [1] is 93% (active); in assay [4], 100% (active). In addition, the results for the inhibition in assay [2] and in assay [3] were 5% and -5%, respectively. Moreover, the result in assay [5], in assay [6], in assay [7] and in assay [8] was inactive.

Regarding `Cc1ccc(C2CCN(CCCCNC(=O)c3ccc(NC(=O)c4ccc(Cl)cc4)cc3)CC2)c(OCC(F)(F)F)c1`, the growth inhibition in assay [1] was 84% (active); in assay [4] it was 99% (active). The figures for the inhibition in assay [2] and in assay [3] were 32% and -4%, respectively. Moreover, the result in assay [5], in assay [6], in assay [7] and in assay [8] was inactive.

On to `O=C(NCc1ccc(Cl)c(Cl)c1)c1ccc(C2CCCN(Cc3ccc4nc[nH]c4c3)C2)cc1` (configuration not stated), for which the growth inhibition is 83% (active) in assay [1] and 100% (active) in assay [4]. Moreover, the inhibition is 9% in assay [2] and 3% in assay [3]. Also, the outcome in assay [5], in assay [6], in assay [7] and in assay [8] was inactive.

Consider `CC(C)C[C@H](NC(=O)c1cc2ccccc2s1)C(=O)N[C@H]1CCN(Cc2ccc(OC[C@@H]3CCCN3C)c3ccccc23)C1`, for which the figures for the growth inhibition in assay [1] and in assay [4] were 93% (active) and 101% (active), respectively. Besides, the figures for the inhibition in assay [2] and in assay [3] were 69% (active) and -2%, respectively. Also, the result in assay [5], in assay [6], in assay [7] and in assay [8] was inactive.

As to `COc1ccc(CN2CCC(C(=O)Nc3cccc(-c4cccc(Cl)c4)c3)CC2)cc1O`, the growth inhibition is 0% in assay [1] and 91% (active) in assay [4]. For the same molecule, the inhibition in assay [2] was 25%; in assay [3], -2%. For the same molecule, the result in assay [5], in assay [6], in assay [7] and in assay [8] was inactive.

As to `O=C(NC1CCN(Cc2ccccc2O)C1)c1ccc(Cl)c(Cl)c1` (configuration not stated), the growth inhibition was 62% (active) in assay [1] and 92% (active) in assay [4]. In addition, the values for the inhibition in assay [2] and in assay [3] were -9% and -1%, respectively. Besides, the outcome in assay [5], in assay [6], in assay [7] and in assay [8] was inactive.

For `CCc1cn2c3c(cc(C(=O)N[C@@H](Cc4ccccc4)[C@H](O)CNC4CCOCC4)cc13)N(C)S(=O)(=O)C2`, the growth inhibition was 98% (active) in assay [1] and 99% (active) in assay [4]. Besides, the inhibition in assay [2] was 13%; in assay [3], -1%. For the same molecule, the outcome in assay [5], in assay [6], in assay [7] and in assay [8] was inactive.
